This is a sample that favours compounds with a hit; in the whole collection about 9.2% have one here.
OTUD3 inh: human OTUD3 deubiquitinase inhibition | Q5T2D3 | purified OTUD3, Ub-rhodamine fluorescence, 2 h | inhibition, % at 25 µM | 0.7% of 47,000 active
USP8 inh: human USP8 deubiquitinase inhibition; P40818; purified USP8, Ub-rhodamine cleavage fluorescence, 30 min; inhibition, % at 20 µM; 4.2% of 47,000 active; AID 1645853
UCHL1 inh: inhibitors of human UCHL1 deubiquitinase. P09936. purified UCHL1, Ub-rhodamine cleavage fluorescence. inhibition, % at 20 µM. 0.2% of 47,000 active. AID 1645859
USP7 inh: blocks human USP7 ubiquitin-rhodamine cleavage; 0.3% of 47,000 active; inhibition, % at 20 µM; AID 1645854; purified USP7, Ub-rhodamine cleavage fluorescence; Q93009
USP17 inh: blocks human USP17 ubiquitin-rhodamine cleavage; purified USP17, Ub-rhodamine cleavage fluorescence, 3 h; 6.5% of 47,000 active; A8MUK1; inhibition, % at 50 µM
USP10 inh: inhibitors of human USP10 deubiquitinase. inhibition, % at 20 µM. 1.1% of 47,000 active. purified USP10, Ub-rhodamine fluorescence, 60 min. Q14694. AID 1645856
Target sequence (Q14694 whole entry, looked up): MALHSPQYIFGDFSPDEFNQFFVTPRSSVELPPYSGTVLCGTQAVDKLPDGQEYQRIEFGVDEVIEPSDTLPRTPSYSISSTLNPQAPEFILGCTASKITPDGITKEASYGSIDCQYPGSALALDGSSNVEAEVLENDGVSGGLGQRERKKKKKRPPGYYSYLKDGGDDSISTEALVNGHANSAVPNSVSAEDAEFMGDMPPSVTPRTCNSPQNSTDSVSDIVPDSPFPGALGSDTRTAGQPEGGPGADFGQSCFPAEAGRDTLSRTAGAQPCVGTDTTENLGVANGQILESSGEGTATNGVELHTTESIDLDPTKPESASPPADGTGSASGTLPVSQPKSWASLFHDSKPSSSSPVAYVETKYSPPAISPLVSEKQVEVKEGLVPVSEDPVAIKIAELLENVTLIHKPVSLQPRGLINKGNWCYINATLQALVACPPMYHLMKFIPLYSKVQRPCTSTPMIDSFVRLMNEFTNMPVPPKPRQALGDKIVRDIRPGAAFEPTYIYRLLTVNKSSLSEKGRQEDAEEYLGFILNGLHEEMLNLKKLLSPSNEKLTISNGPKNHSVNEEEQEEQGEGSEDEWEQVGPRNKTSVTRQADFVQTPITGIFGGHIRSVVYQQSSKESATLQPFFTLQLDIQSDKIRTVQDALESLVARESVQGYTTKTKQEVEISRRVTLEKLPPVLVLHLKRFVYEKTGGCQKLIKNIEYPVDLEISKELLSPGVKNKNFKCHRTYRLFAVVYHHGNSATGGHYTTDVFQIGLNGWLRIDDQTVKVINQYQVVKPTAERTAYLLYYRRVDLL
Numbers stand for hits. No stated cut-off is given here; in the data, active means inhibition above about 30%; inactive means the rest.

For O=C(COc1ccc(Cl)cc1)Nc1ccc(S(=O)(=O)Nc2ccccc2)cc1 the results were OTUD3 inh inactive, USP8 inh inactive, UCHL1 inh inactive, USP7 inh inactive, USP17 inh 41 and USP10 inh inactive.
Screening Cc1ccc(NC(=O)Cn2c(=O)n(CCCCC(=O)NCc3ccco3)c(=O)c3ccccc32)cc1C returned OTUD3 inh inactive, USP8 inh inactive, UCHL1 inh inactive, USP7 inh inactive, USP17 inh inactive and USP10 inh inactive.
CCOc1ccccc1-c1nc(Cn2cnc3ccccc3c2=O)no1 was read as OTUD3 inh inactive, USP8 inh inactive, UCHL1 inh inactive, USP7 inh inactive, USP17 inh inactive and USP10 inh inactive.
`COc1cccc(NC(=O)c2cc(-c3cccs3)on2)c1` gave OTUD3 inh inactive, USP8 inh inactive, UCHL1 inh inactive, USP7 inh inactive, USP17 inh 39 and USP10 inh inactive.
`Cn1nc(Cn2ccnc2)c2c1CN(C(=O)CC1CC1)C2` gave OTUD3 inh inactive, USP8 inh inactive, UCHL1 inh inactive, USP7 inh inactive, USP17 inh inactive and USP10 inh inactive.
`COc1cc2c(cc1OC)-c1c(c(C(=O)N3CCCC3)nn1-c1ccccc1F)C2` gave OTUD3 inh inactive, USP8 inh inactive, UCHL1 inh inactive, USP7 inh inactive, USP17 inh 76 and USP10 inh inactive.
COc1ccc(-n2ccn3c(CCC(=O)NCc4ccc(F)cc4)nnc3c2=O)cc1 was read as OTUD3 inh inactive, USP8 inh inactive, UCHL1 inh inactive, USP7 inh inactive, USP17 inh 69 and USP10 inh inactive.
O=C(Cc1cccnc1)N[C@@H]1CC[C@@H](Oc2ccccc2)[C@@H](O)[C@@H]1O was read as OTUD3 inh inactive, USP8 inh 72.8, UCHL1 inh inactive, USP7 inh inactive, USP17 inh 30.5 and USP10 inh inactive.
`Cc1ccc(CSc2nc3ccccc3c(=O)[nH]2)cc1` gave OTUD3 inh inactive, USP8 inh inactive, UCHL1 inh inactive, USP7 inh inactive, USP17 inh inactive and USP10 inh inactive.
O=C(COc1ccc(Cl)cc1Cl)Nc1ccccc1-c1nc2ccccc2[nH]1 was read as OTUD3 inh inactive, USP8 inh inactive, UCHL1 inh inactive, USP7 inh inactive, USP17 inh 84.2 and USP10 inh inactive.
For COc1ccc(C(=O)N2C[C@H]3CC[C@@H](Nc4cnccn4)[C@H]3C2)cn1 the results were OTUD3 inh inactive, USP8 inh inactive, UCHL1 inh inactive, USP7 inh inactive, USP17 inh inactive and USP10 inh inactive.
For Cc1ccccc1-c1cncc(C2CCN(C(=O)c3cn[nH]c3C)CC2)n1 the results were OTUD3 inh inactive, USP8 inh inactive, UCHL1 inh inactive, USP7 inh inactive, USP17 inh inactive and USP10 inh inactive.
Screening CN(C)CCCN(C(=O)c1ccco1)c1nc2ccc(F)cc2s1 returned OTUD3 inh inactive, USP8 inh inactive, UCHL1 inh inactive, USP17 inh inactive and USP10 inh inactive.
For O=c1c(Cc2ccccc2)coc2ccccc12 the results were OTUD3 inh inactive, USP8 inh inactive, UCHL1 inh inactive, USP7 inh inactive, USP17 inh inactive and USP10 inh inactive.
Screening COc1ccc(C(=O)CSc2ccc3nnc(-c4cccnc4)n3n2)cc1 returned OTUD3 inh inactive, USP8 inh inactive, UCHL1 inh inactive, USP7 inh inactive, USP17 inh inactive and USP10 inh inactive.
For Cc1cc(=O)n(CC(=O)Nc2ccc3c(c2)OCCO3)c2c1c(C)nn2-c1ccccc1 the results were OTUD3 inh inactive, USP8 inh inactive, UCHL1 inh inactive, USP7 inh inactive, USP17 inh inactive and USP10 inh inactive.
Screening COc1cccc(CNC(=O)c2[nH]nc3c2CCc2ccccc2-3)c1 returned OTUD3 inh inactive, USP8 inh inactive, UCHL1 inh inactive, USP7 inh inactive, USP17 inh inactive and USP10 inh inactive.
For CCC(C(=O)Nc1c2c(nn1-c1ccc(Cl)cc1)CS(=O)(=O)C2)c1ccccc1 (configuration not stated) the results were OTUD3 inh inactive, USP8 inh inactive, UCHL1 inh inactive, USP7 inh inactive, USP17 inh 37.6 and USP10 inh inactive.
`O=C(NCc1ccncc1)c1nc(-c2ccc3[nH]ccc3c2)no1` gave OTUD3 inh inactive, USP8 inh inactive, UCHL1 inh inactive, USP7 inh inactive, USP17 inh inactive and USP10 inh inactive.
Screening Cc1ccc(-n2nnc(C(=O)Nc3ccc(F)cc3)c2C)cc1C returned OTUD3 inh inactive, USP8 inh inactive, UCHL1 inh inactive, USP7 inh inactive, USP17 inh inactive and USP10 inh inactive.
Screening COc1ccc(-c2ocnc2C(=O)NCc2ccc(F)cc2)cc1OC returned OTUD3 inh inactive, USP8 inh inactive, UCHL1 inh inactive, USP7 inh inactive, USP17 inh inactive and USP10 inh inactive.
COc1ccccc1NC(=O)Nc1ccc(NC(=O)c2ccccc2O)cc1 was read as OTUD3 inh inactive, USP8 inh 85, UCHL1 inh inactive, USP7 inh inactive, USP17 inh 31 and USP10 inh inactive.
Screening O=c1oc2ccccc2cc1S(=O)(=O)N1CCCCC1 returned OTUD3 inh inactive, USP8 inh inactive, UCHL1 inh inactive, USP7 inh inactive, USP17 inh inactive and USP10 inh inactive.
Screening O=C(CSc1nc2ccccc2n1S(=O)(=O)c1ccc(Br)cc1)Nc1ccc(Br)cc1F returned OTUD3 inh inactive, USP8 inh inactive, UCHL1 inh inactive, USP7 inh inactive, USP17 inh 34 and USP10 inh inactive.
For CC1(C)CC(=O)C2=C(C1)Nc1ccccc1N(C(=O)Cc1ccccc1)C2c1ccc(Cl)cc1 (configuration not stated) the results were OTUD3 inh inactive, USP8 inh inactive, UCHL1 inh inactive, USP7 inh inactive, USP17 inh 49.1 and USP10 inh inactive.
O=C(Nc1ccc(NC(=O)c2ccccc2O)cc1)Nc1ccc(OCc2ccccc2)cc1 was read as OTUD3 inh inactive, USP8 inh 91, UCHL1 inh inactive, USP7 inh inactive, USP17 inh inactive and USP10 inh 61.
`O=C(c1ccccc1)N1CCC(c2nc3c(nnn3Cc3ccc(F)cc3)c(=O)[nH]2)CC1` gave OTUD3 inh inactive, USP8 inh inactive, UCHL1 inh inactive, USP7 inh inactive, USP17 inh inactive and USP10 inh inactive.
COc1ccc(-c2cc(-c3ccc(O)cc3)nc(N)c2C#N)cc1OC was read as OTUD3 inh inactive, USP8 inh inactive, UCHL1 inh inactive, USP7 inh inactive, USP17 inh 45.8 and USP10 inh inactive.
Screening O=C(CCn1cnc2ccccc21)N1C[C@@H](O)[C@H](N2CCOCC2)C1 returned OTUD3 inh inactive, USP8 inh inactive, UCHL1 inh inactive, USP7 inh inactive, USP17 inh inactive and USP10 inh inactive.
`Cc1nc(N)cc(C2CCCN2C(=O)c2cn3c(C)cccc3n2)n1` (configuration not stated) gave OTUD3 inh inactive, USP8 inh inactive, UCHL1 inh inactive, USP7 inh inactive, USP17 inh inactive and USP10 inh inactive.
